Source: the supplement of paper PMC4894684
Where a name gives a salt, the structure may show the parent alone. ± gives the standard deviation of the averaged measurements.

Tested on: Toxoplasma gondii RH (in HFF)
Test: parasite growth relative to the screen mean (all compounds = 100%); higher = less inhibition of parasite growth
Conditions: 5 µM; 72 h; oxygen 21 %
How it was run: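 Growth values are relative to the mean of the whole screen and averaged over duplicate screens, with all compounds together set to 100%. Parasites (RH β-Gal–GFP Toxoplasma, MOI 1:5) were added within 2 h of pinning compounds at 5 µM final onto confluent human foreskin fibroblasts and grown 72 h at 21% O2. Parasite number came from CPRG β-Gal readings against in-plate standard curves.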

Row | SMILES | parasite growth
1 | CN1CC[C@@H]2CN3CCc4cccc(c43)[C@@H]2C1 [SDZ SER 082 fumarate] | 165 ± 19%
2 | CC(C)(Cc1c[nH]c2ccc(Cl)cc12)NCCOc1ccccc1OCC1CC1 | < 0%
3 | OC(Cc1ccncc1)C(Cl)(Cl)Cl (stereo not drawn) | 133 ± 9.6%
4 | CN1[C@@H]2CC[C@H]1CC(OC(=O)N1Cc3ccccc3NC1=O)C2 (stereo partly drawn) [DAU 5884 hydrochloride] | 97.7 ± 16%
5 | C[C@@]12N[C@@H](Cc3ccccc31)c1ccccc12 [(-)-MK 801 maleate] | 111 ± 10%
6 | N[C@H](C(=O)O)c1cc(O)no1 [Ibotenic acid] | 136 ± 26%
7 | CC(=O)N(C)c1cccc(-c2ccnc3c(C(=O)c4cccs4)cnn23)c1 [Indiplon] | 79.5 ± 17%
8 | NP(N)(=O)NC(=O)c1ccc(F)cc1 [Flurofamide] | 90 ± 34%
9 | CCCOc1ccc2[nH]cc(C3=CCNCC3)c2n1 | 140 ± 5.8%
10 | CC(C)[C@@]1(NC(=O)[C@@H]2C[C@@H]3c4cccc5[nH]cc(c45)C[C@H]3N(C)C2)O[C@@]2(O)[C@@H]3CCCN3C(=O)[C@H](Cc3ccccc3)N2C1=O [Dihydroergocristine mesylate] | 8.76 ± 1.6%
11 | CCCN1CCC[C@@H]2Cc3n[nH]cc3C[C@H]21 [(-)-Quinpirole hydrochloride] | 143.8 ± 1.3%
12 | Cc1cc(SCc2sc(-c3ccc(C(F)(F)F)c(F)c3)nc2C)ccc1OCC(=O)O | 79.2 ± 4.8%
13 | Cc1ccc2c(c1)C1(CCN(CCc3nc(-c4ccccc4)oc3C)CC1)OC(=O)N2 | 96.7 ± 3.8%
14 | CN1[C@@H]2CC[C@H]1C[C@@H](OC(c1ccc(F)cc1)c1ccc(F)cc1)C2 [3α-Bis-(4-fluorophenyl) methoxytropane hydrochloride] | 40.3 ± 22%
15 | CN1CCN(c2ccc3ccccc3n2)CC1 [N-Methylquipazine dimaleate] | 111 ± 14%
16 | O=C1C2CCN(CC2)C1(CO)CO | 144 ± 4%
17 | COc1ccc2c(c1)c(CCN1CCOCC1)c(C)n2C(=O)c1cccc(Cl)c1Cl | 145 ± 22%
18 | Cc1ncsc1CCCl [Chlormethiazole hydrochloride] | 60 ± 21%
19 | S=C(NC1CCCCC1)N1CCC(c2cnc[nH]2)CC1 [Thioperamide] | 124 ± 20%

Row | SMILES | parasite growth
20 | Fc1ccc(C(OCCN2CCN(C/C=C/c3ccccc3)CC2)c2ccc(F)cc2)cc1 | 32.9 ± 3.4%
21 | C[C@H](N)Cc1cnc[nH]1 [(S)-(+)-a-Methylhistamine dihydrobromide] | 113 ± 11%
22 | Cc1cccc(C(C)c2c[nH]cn2)c1C (stereo not drawn) [Medetomidine hydrochloride] | 24.7 ± 22%
23 | c1cc(Cc2cnc[nH]2)ccn1 [Immethridine dihydrobromide] | 133 ± 31%
24 | CCCN(CCC)C1Cc2cc(OC)c(OC)cc2C1 | 123 ± 7.5%
25 | C=CCN1CC[C@]23c4c5ccc(O)c4O[C@H]2C(=O)CC[C@@]3(O)[C@H]1C5 [Naloxone hydrochloride] | 143 ± 14%
26 | CC[N+](CC)(CCCNC1=CC(=O)C(NCCC[N+](CC)(CC)Cc2ccccc2)=CC1=O)Cc1ccccc1 [Benzoquinonium dibromide] | 129 ± 29%
27 | c1ccc(C2CNCc3ccccc32)cc1 (stereo not drawn) [4-Phenyl-1,2,3,4-tetrahydroisoquinoline hydrochloride] | 98.2 ± 12%
28 | c1ccc2nc(N3CCNCC3)ccc2c1 [Quipazine dimaleate] | 115 ± 8.3%
29 | COc1ccc(C(=O)N2CCCC2=O)cc1 [Aniracetam] | 97.2 ± 53%
30 | CN1C[C@H](CNC(=O)OCc2ccccc2)C[C@@H]2c3cccc4c3c(cn4C)C[C@H]21 [Metergoline] | 71 ± 0.52%
31 | COC1(C[S@+]([O-])c2ccccc2)CCN(CCc2c[nH]c3ccc(F)cc23)CC1 | 67.1 ± 9.3%
32 | C1CCc2nnnn2CC1 [Pentylenetetrazole] | 110 ± 22%
33 | CN1C[C@H](C(=O)N[C@]2(C)O[C@@]3(O)[C@@H]4CCCN4C(=O)[C@H](Cc4ccccc4)N3C2=O)C[C@@H]2c3cccc4[nH]cc(c34)C[C@H]21 [Dihydroergotamine mesylate] | 39.27 ± 0.23%
34 | N[C@@H](Cn1oc(=O)[nH]c1=O)C(=O)O [L-Quisqualic acid] | 99 ± 20%
35 | BrC1C(Br)C(Br)C(Br)C(Br)C1Br (stereo not drawn) [1,2,3,4,5,6-Hexabromocyclohexane] | 112 ± 29%
36 | CC(N)Cc1c[nH]c2ccc(OCc3cccs3)cc12 (stereo not drawn) [BW 723C86 hydrochloride] | 133 ± 3.8%
37 | Cc1nnc2n1-c1sc(CCC(=O)N3CCOCC3)cc1C(c1ccccc1Cl)=NC2 | 132 ± 22%
38 | O=C1Nc2ccccc2C2(CCN(CCc3ccc(C(F)(F)F)cc3)CC2)O1 | 99.9 ± 20%
